# From PubChem BioAssay
# Hits are enriched below; roughly 3.2% of the tested compounds scored in any of these assays.
# CDK5 p35 inh: inhibitors of human CDK5/p35 kinase. 330,000 tested, 0.01% active. Q00535+Q15078. Recombinant CDK5/p35, ADP-Glo luminescence, 60 min. inhibition, % at 10 µM;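 active means highest replicate inhibition of at least 50% and at least 75% of replicates reaching 50%; inconclusive means only one of the two criteria met; inactive means both criteria failed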;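 further: plate controls were DMSO neutral control for no effect and GW8510 at 10 µM for full effect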
# esBAF inh: SWI/SNF esBAF complex inhibition. mouse ES cells, Bmi1-luciferase knock-in reporter, 24 h; 100% = twice the neutral-well signal. AID 602393. reporter increase, % at 12.5 µM. 350,000 tested, 2% active; in the data active means activation above about 40%; inconclusive means no clear call, values can overlap the other calls;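 further: 0% = median of the plate's neutral control wells and 100% = double that signal; a rise in the Bmi1 reporter signal indicates esBAF inhibition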
# dFosB act: activators of mouse delta FosB homodimer; activation, % at 25 µM; 340,000 tested, 0.99% active; purified delta FosB, TAMRA-CDK5 oligo fluorescence polarization; percent of positive-control signal above neutral wells;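 active means mean activation above about 17%, with every replicate also reaching it, limit read from the data, passing the limit was not always enough; inconclusive means only one of the two conditions met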
# Target sequence (P13346 whole entry, looked up): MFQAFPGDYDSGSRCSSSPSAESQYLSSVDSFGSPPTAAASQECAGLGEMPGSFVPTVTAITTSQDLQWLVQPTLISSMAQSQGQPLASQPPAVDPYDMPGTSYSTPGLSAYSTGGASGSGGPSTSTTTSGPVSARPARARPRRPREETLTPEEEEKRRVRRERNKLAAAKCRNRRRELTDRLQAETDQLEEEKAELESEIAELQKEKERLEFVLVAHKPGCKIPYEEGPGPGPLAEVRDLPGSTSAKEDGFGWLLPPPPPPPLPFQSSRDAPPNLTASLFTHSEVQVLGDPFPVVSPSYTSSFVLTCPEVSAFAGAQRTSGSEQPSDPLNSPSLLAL
# Dyrk1A ADPGlo: inhibitors of rat Dyrk1A kinase; inhibition, % at 12.5 µM; ADP-Glo luminescence, NFATc1 peptide; 310,000 tested, 0.43% active; in the data active means inhibition above about 50%;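 further: plate controls were vehicle with enzyme for no effect and no enzyme for full effect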
# SMARCA2 act: SMARCA2 function activation, primary screen. activation, % at 9.1 µM. AID 652017. 370,000 tested, 1% active. MG213 cells, MMTV-luciferase reporter, dexamethasone, overnight; in the data active means activation above about 7.8%;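 further: 0% = vehicle wells and 100% = reference activator wells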
# Rtt109 Vps75: inhibitors of Candida albicans Rtt109/Vps75 histone acetyltransferase; Q5AAJ8; purified Rtt109/Vps75, ThioGlo CoA-SH fluorescence, 4 h; inhibition, % at 34.9 µM; 330,000 tested, 0.16% active;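 active means inhibition of at least 50% in every replicate; inconclusive means best replicate reaches 50% inhibition but some replicates fall short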
# Target sequence (Q5AAJ8 whole entry, looked up): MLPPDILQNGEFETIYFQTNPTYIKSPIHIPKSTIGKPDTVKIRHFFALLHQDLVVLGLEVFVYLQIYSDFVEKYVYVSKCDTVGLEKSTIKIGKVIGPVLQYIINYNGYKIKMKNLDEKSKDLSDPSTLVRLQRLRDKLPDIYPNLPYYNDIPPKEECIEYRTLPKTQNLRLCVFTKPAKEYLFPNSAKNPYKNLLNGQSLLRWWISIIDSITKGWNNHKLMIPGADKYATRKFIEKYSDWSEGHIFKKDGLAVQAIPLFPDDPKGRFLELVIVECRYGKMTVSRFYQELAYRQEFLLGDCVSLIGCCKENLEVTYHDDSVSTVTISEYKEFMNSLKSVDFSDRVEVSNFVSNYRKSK
# SMARCA2 act conf: SMARCA2 activation, confirmation screen | shares compounds with SMARCA2 act | MG213 cells, MMTV-luciferase with dexamethasone, luminescence, overnight; MG213 cells expressing E1A, Rb sequestered; DMSO wells 0%, reference activator 100% | activation, % at 9.1 µM | 3,500 tested, 30% active | AID 652260;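 active means activation above its plate's cutoff, the mean activation of tested wells plus 3 SD, cut at about 7.9% in these data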
# VP16 Luc act: counter-screen for SMARCA2 activators: GAL4-VP16 luciferase reporter activation; shares compounds with SMARCA2 act; 3,500 tested, 41% active; HEK293 GAL4-VP16 pG5luc reporter, luciferase luminescence; scaled: DMSO wells 0%, SAHA wells 100%; activation, % at 9.1 µM;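 active means activation above the solvent-only control well mean plus 3 SD, averaged across control plates, cut at about 5.2% in these data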
# * hit, by the source's call; ? = inconclusive; . = no result shown.
SMILES,CDK5 p35 inh,esBAF inh,dFosB act,Dyrk1A ADPGlo,SMARCA2 act,Rtt109 Vps75,SMARCA2 act conf,VP16 Luc act
Cc1ccccc1C(=O)N1CCN(c2ccc(NC(=O)c3ccc([N+](=O)[O-])o3)cc2)CC1,0.5,-53.7,-7.6,-0.4,12.8*,8.4,-4.4,3.2
CCCOc1ccc(/C(O)=C2\C(=O)C(=O)N(c3ccccn3)C2c2ccccc2F)cc1C (configuration not stated),0.3,9.2,-4.9,2.6,14.7*,-1.1,4.9,3.7
C/C(=N\NC(=O)c1ccccc1)c1ccc(NC(=O)c2cccs2)cc1,0.3,.,-3.6,1.5,2.4,-4.1,.,.
Nc1nc(=O)c2ccccc2s1,-1.4,.,1.1,.,5.4,5.3,.,.
Cc1c(C(=O)Nc2ccc(S(=O)(=O)Nc3ncccn3)cc2)oc2ccc(Cl)cc12,-4.3,5.0,-8.3,6.6,-0.5,2.3,.,.
COc1ccc(NC(=O)Nc2ccc3c(c2)CC(=O)N([C@H](C)CO)C[C@H](C)[C@H](CN(C)S(=O)(=O)c2ccc(F)cc2)O3)cc1,.,-0.7,.,.,.,.,.,.
COC(=O)[C@H]1[C@H](CO)[C@H]2Cn3c(ccc(-c4ccncc4)c3=O)[C@H]2N1Cc1cccc(F)c1,.,-7.2,.,.,.,.,.,.
CCc1cccc(CC)c1NC(=O)CN1C2CCCC1CC(NC(=O)Nc1cccc(OC)c1)C2 (configuration not stated),0.7,.,1.1,.,10.7*,15.0,-0.6,1.2
CCCN1CCN(CCCNC(=O)c2cc3c(=O)n(C)c4ccccc4c3n2C)CC1,0.2,-10.2,-29.0,22.0,-1.6,8.0,.,.
CN=C1S/C(=C\c2ccc(O)c(OC)c2)C(=O)N1C,.,.,.,.,8.9*,.,7.1,14.2*
O=C(C[C@H]1C=C[C@@H](NC(=O)c2ccncc2)[C@H](CO)O1)Nc1ccc(-c2ccccc2)cc1,.,4.9,.,.,.,.,.,.
Nc1nc(COc2ccc(Cl)cc2)cs1,-0.5,27.6,-0.6,-6.3,10.2*,0.7,4.5,4.2
COC(=O)c1cnn2c3c(c(C)nc12)CCCC3,1.9,.,-0.9,0.2,10.5*,-2.0,7.4,4.6
CC(=O)c1cccc(NC(=O)N2CCc3ccccc3C2)c1,-0.3,?,-7.1,6.0,8.2*,6.8,4.2,7.8*
Cn1cccc1/C=C1\SC(=Nc2cccc(O)c2)NC1=O,-0.5,?,-19.4,-7.0,9.9*,17.9,10.5*,10.7*
CCCNC(=O)N[C@H]1CC[C@@H](CCn2cc(C3CC3)nn2)O[C@H]1CO,.,-0.9,.,.,.,.,.,.
Cc1ccc2nc(NC(=S)NC(=O)c3ccco3)sc2c1,-2.5,.,-4.1,-5.7,17.0*,5.0,9.5*,15.1*
C[C@H](CO)N1C[C@H](C)[C@H](CN(C)C(=O)NC2CCCCC2)Oc2ccc(NC(=O)Nc3cccc4ccccc34)cc2C1=O,.,10.4,.,.,.,.,.,.
O=C(COC(=O)CN1C(=O)c2ccccc2C1=O)Nc1ccc(S(=O)(=O)N2CCCC2)cc1,-1.2,-10.0,-1.4,0.2,9.4*,4.3,-5.7,0.5
CCC(=O)N1[C@@H]2c3cccc(=O)n3C[C@H]1[C@H](CO)[C@H]2C(=O)NCc1ccccc1,.,-5.5,.,.,.,.,.,.
C[C@@H]1CCCCO[C@H](CN(C)C(=O)Nc2cccc3ccccc23)[C@H](C)CN([C@@H](C)CO)C(=O)c2cc(NC(=O)Nc3ccc4c(c3)OCO4)ccc2O1,.,15.3,.,.,.,.,.,.
CC1(C(=O)OCc2cc(=O)n3cc(Br)ccc3n2)CC1(Cl)Cl (configuration not stated),0.6,83.3*,0.4,16.6,10.1*,-9.2,9.4*,13.3*
Cc1noc(C)c1NC(=O)Nc1ccc2c(c1)CC(=O)N([C@H](C)CO)C[C@H](C)[C@@H](CN(C)C(=O)Nc1c(C)noc1C)O2,.,-2.3,.,.,.,.,.,.
CCN(C[C@H]1[C@H](c2ccccc2)[C@@H](CO)N1C(C)=O)C(=O)NC(C)C,.,8.1,.,.,.,.,.,.
O=C(C[C@@H]1C=C[C@H](NC(=O)c2ccncc2)[C@H](CO)O1)NCC1CCCCC1,.,0.2,.,.,.,.,.,.
SMILES,CDK5 p35 inh,esBAF inh,dFosB act,Dyrk1A ADPGlo,SMARCA2 act,Rtt109 Vps75,SMARCA2 act conf,VP16 Luc act
Cc1ccc(CONC(=O)c2ccc(Cl)cc2)cc1,-9.0,28.4,-7.3,4.8,1.3,-10.1,.,.
CN(C)c1ccc(C(CNS(=O)(=O)c2ccc3ccccc3c2)c2c[nH]c3ccccc23)cc1 (configuration not stated),-0.8,.,-10.1,-3.9,4.9,1.5,.,.
O=C(Nc1nc(=O)c2ccccc2s1)c1ccccc1,0.1,.,-2.4,-1.1,24.0*,0.3,5.7,9.6*
CCOc1ccccc1-c1nc(-c2ccc(C)nc2OC)no1,-0.8,69.2*,-29.3,-2.4,8.8*,0.1,14.7*,8.0*
C[C@H]1CN([C@@H](C)CO)C(=O)CCCn2cc(nn2)CO[C@@H]1CN(C)C(=O)c1ccc(N2CCN(C)CC2)cc1,.,-2.3,.,.,8.2*,.,-1.2,-0.8
COC(=O)[C@H]1[C@H](CO)[C@H]2Cn3c(ccc(-c4ccc(F)cc4)c3=O)[C@H]2N1C(=O)C1CCC1,.,-4.6,.,.,.,.,.,.
C[C@@H]1CCCCO[C@H](CN(C)C(=O)NC2CCCCC2)[C@H](C)CN([C@@H](C)CO)C(=O)c2cc(NC(=O)c3ccccc3)ccc2O1,.,0.8,.,.,.,.,.,.
Cc1noc(C)c1S(=O)(=O)N(C)C[C@H]1OCCCC[C@@H](C)Oc2ccc(NC(=O)Nc3ccccc3)cc2C(=O)N([C@H](C)CO)C[C@@H]1C,.,-6.8,.,.,.,.,.,.
C=CCN1C(=O)/C(=C/c2ccc(OCC(=O)O)cc2)S/C1=N/c1nccs1,-0.3,.,-13.6,-5.6,2.0,23.3,.,.
CCOC(=O)c1ccc(COC(=O)c2ccc3c(c2)-c2ccccc2C3=O)cc1,0.8,3.4,-4.7,-2.1,8.9*,5.4,-4.1,2.2
CC(C)NC(=O)N[C@@H]1C=C[C@H](CC(=O)O)O[C@@H]1CO,.,0.6,.,.,.,.,.,.
O=C(NCc1ccccn1)c1nnc(Cc2ccc(Cl)cc2)o1,0.7,0.1,-3.4,-4.2,9.6*,-4.6,1.3,0.7
C[C@H]1CN([C@@H](C)CO)C(=O)Cc2cc(NC(=O)Nc3cccc4ccccc34)ccc2O[C@H]1CN(C)C(=O)Nc1ccc(F)cc1,.,-1.1,.,.,.,.,.,.
CN(C(=O)c1cc(-c2ccccc2)on1)C1CCCCC1,1.8,50.7*,1.6,-1.9,9.1*,17.8,11.1*,9.3*
CCC1CCCN1Cn1cnc2c([nH]c3ccc(C)cc32)c1=O (configuration not stated),-0.1,.,2.8,-2.2,-1.0,5.1,.,.
Cc1ccc(-c2nn(-c3ccc(F)cc3)cc2C(=O)N2CCN(C3CCS(=O)(=O)C3)CC2)cc1 (configuration not stated),0.1,0.6,-1.9,.,9.5*,0.5,4.3,1.9
CN1CCN(c2ccc(NC(=O)c3sc4ccccc4c3Cl)cc2)CC1,-0.1,-46.3,4.7,.,8.4*,-5.0,0.6,2.9
Cc1cc(C)nc(NC(=O)/C=C/c2ccc3c(c2)OCO3)c1,-1.6,47.9*,0.5,-2.3,11.2*,-4.0,9.9*,8.4*
C[C@H]1CN([C@@H](C)CO)C(=O)c2cc(-c3ccccc3)cnc2O[C@@H]1CN(C)C(=O)c1cccc(F)c1,.,-2.8,.,.,.,.,.,.
